These results are taken from paper PMC5540273 (PLoS ONE, 2017).

Test systems include MERTK; MET; MKK7; MKNK1; MKNK2; MLK2; MLK3; MRCKA; MST1R; MST4; MTOR; MUSK; MYLK2.
What all share (conditions): concentration: 1 μM, replicates: in singlicate; n = 1
In a further assay the test system is T1, MINK.
T1 construct: gene MINK1

The next assay concerns T2, MLCK.
T2 construct: gene MYLK3

The test system of the next assay is T3, MLK1.
T3 construct: gene MAP3K9

Another assay relates to T4, MRCKB.
T4 construct: gene CDC42BPB

Another assay deals with T5, MST1.
T5 construct: gene STK4

Another assay concerns T6, MST2.
T6 construct: gene STK3

In a further assay the test system is T7, MST3.
T7 construct: gene STK24

Molecules are shown by their SMILES.
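Also: KINOMEscan kinase panel screen.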

As to `Nc1n[nH]c2nnc(-c3ccccc3)cc12` [SB-517389], the “%Inh” value was 13% with MERTK; 0% in the assay on MET; 23% in the assay on MINK; 0% in the assay on MKK7; 77% with MKNK1; 12% in the assay on MKNK2. Moreover, the “%Inh” value is 86% with MLCK; 0% in the assay with MLK1; 0% in the assay on MLK2; 0% with MLK3; 16% with MRCKA; 0% in the assay on MRCKB. The “%Inh” value with MST1R worked out at 27%; in the assay on MST1 it was 0%; in the assay with MST2, 5%; with MST3, 0%; in the assay with MST4, 0%; in the assay with MTOR, 14%. The “%Inh” value with MUSK was found to be 8%; in the assay on MYLK2, 13%.

On to `COc1ccc(NC(=O)Nc2ccc(C)c(-c3ccc(C(=O)Nc4ccncc4)cc3)c2)cc1` [GSK1398475], for which the “%Inh” value was 31% with MERTK; 0% in the assay on MET; 5% in the assay with MINK; 0% in the assay with MKK7; 6% in the assay on MKNK1; 0% with MKNK2. The “%Inh” value with MLCK was determined as 0%; with MLK1, 0%; in the assay on MLK2, 0%; in the assay on MLK3, 0%; with MRCKA, 19%; in the assay on MRCKB, 0%. The “%Inh” value with MST1R was 36%; in the assay with MST1 it was 0%; in the assay on MST2, 0%; with MST3, 0%; in the assay on MST4, 0%; with MTOR, 4%. Also, the “%Inh” value in the assay on MUSK and in the assay with MYLK2 was 0% each time.

As for `Cl.Fc1ccccc1COc1ccc(Nc2ncnc3ccc(-c4nnc(C(F)(F)F)o4)cc23)cc1Cl` [GW424170], the “%Inh” value amounted to 10% with MERTK; 0% in the assay with MET; 0% in the assay with MINK; 0% with MKK7; 0% in the assay on MKNK1; 0% in the assay with MKNK2. For the same compound, the “%Inh” value was determined as 0% in the assay on MLCK; 0% in the assay on MLK1; 0% with MLK2; 3% in the assay on MLK3; 7% in the assay on MRCKA; 0% in the assay on MRCKB. The “%Inh” value with MST1R was determined as 18%; in the assay on MST1 it was 0%; with MST2 it was 0%; in the assay with MST3, 0%; in the assay on MST4, 0%; in the assay with MTOR, 0%. The “%Inh” value in the assay on MUSK and in the assay with MYLK2 was 0% throughout.

For the compound `O=C(Nc1ccccc1)Nc1ccc(Oc2ccc3nccn3n2)cc1`, the “%Inh” value is listed as 16% in the assay on MERTK; 1% with MET; 38% in the assay on MINK; 0% in the assay with MKK7; 14% in the assay on MKNK1; 0% in the assay on MKNK2. Besides, the “%Inh” value was 0% with MLCK; 15% with MLK1; 0% in the assay on MLK2; 0% with MLK3; 0% in the assay on MRCKA; 0% in the assay on MRCKB. Besides, the “%Inh” value in the assay on MST1R is 18%; in the assay on MST1 it was 0%; in the assay with MST2 it was 0%; in the assay on MST3, 11%; with MST4 it was 0%; in the assay with MTOR it was 12%. The “%Inh” value worked out at 9% with MUSK and 0% in the assay on MYLK2.

Take `CS(=O)(=O)CCNCc1ccc(-c2ccc3ncnc(Nc4ccc(OCc5ccccc5)c(Cl)c4)c3c2)o1.Cl` [GW574783]: the “%Inh” value is listed as 5% in the assay on MERTK; 0% in the assay on MET; 0% in the assay with MINK; 71% in the assay with MKK7; 26% in the assay with MKNK1; 0% in the assay on MKNK2. Also, the “%Inh” value is 0% in the assay with MLCK; 0% in the assay on MLK1; 31% in the assay on MLK2; 10% in the assay on MLK3; 0% with MRCKA; 2% with MRCKB. Further, the “%Inh” value in the assay with MST1R is 17%; in the assay on MST1, 23%; with MST2, 0%; in the assay with MST3, 0%; in the assay with MST4, 0%; in the assay with MTOR, 30%. Further, the “%Inh” value in the assay with MUSK is 19%; in the assay on MYLK2 it was 16%.

For the compound `Nc1nc(-c2cccnc2)c(-c2ccnc3ccccc23)s1` [GW684083], the “%Inh” value with MERTK came out at 0%; with MET, 0%; in the assay on MINK it was 51%; in the assay on MKK7, 0%; in the assay with MKNK1, 1%; in the assay on MKNK2, 0%. For the same compound, the “%Inh” value in the assay on MLCK turned out to be 30%; in the assay with MLK1, 0%; in the assay with MLK2, 0%; in the assay on MLK3, 7%; in the assay on MRCKA, 0%; in the assay on MRCKB, 0%. In addition, the “%Inh” value in the assay on MST1R amounted to 18%; in the assay with MST1, 4%; in the assay on MST2 it was 10%; in the assay with MST3, 10%; with MST4, 0%; with MTOR, 27%. The “%Inh” value was found to be 11% in the assay on MUSK and 0% with MYLK2.

In the case of `Cn1ccc2ncnc(Nc3ccc(Oc4cccc(Cl)c4)c(Cl)c3)c21`, the “%Inh” value in the assay on MERTK amounted to 13%; in the assay with MET, 2%; in the assay with MINK, 7%; in the assay on MKK7, 0%; with MKNK1, 16%; with MKNK2 it was 0%. The “%Inh” value in the assay on MLCK was 0%; in the assay on MLK1, 7%; in the assay with MLK2, 15%; in the assay with MLK3 it was 0%; in the assay on MRCKA, 0%; in the assay with MRCKB, 0%. For the same compound, the “%Inh” value is listed as 42% in the assay on MST1R; 6% with MST1; 25% in the assay on MST2; 10% in the assay with MST3; 0% with MST4; 0% with MTOR. The “%Inh” value stood at 3% with MUSK and 20% with MYLK2.

Turning to `O=C(CCO)NCCn1ccc2ncnc(Nc3ccc(Oc4cccc(C(F)(F)F)c4)c(Cl)c3)c21`, the “%Inh” value in the assay on MERTK was determined as 0%; with MET it was 0%; in the assay on MINK, 0%; in the assay with MKK7, 0%; with MKNK1, 0%; with MKNK2, 12%. Moreover, the “%Inh” value with MLCK worked out at 0%; in the assay with MLK1 it was 0%; with MLK2, 0%; in the assay on MLK3, 0%; with MRCKA it was 0%; with MRCKB it was 2%. Besides, the “%Inh” value was found to be 0% in the assay on MST1R; 0% with MST1; 0% in the assay with MST2; 0% in the assay with MST3; 0% in the assay with MST4; 31% with MTOR. Further, the “%Inh” value in the assay on MUSK and in the assay with MYLK2 was 0% in each case.
